Screen size: about 290,000 compounds; about 3,000 (1%) were called active. The sample as a whole holds a higher share of actives than the screen did. Unmarked numbers belong to inactive results. Rule as the data show it: active = inhibition mostly above about 36% (no sharp cut-off); inactive = mostly below about 34%.

The inhibition is the drop in the measured response relative to a control, in per cent.

A short description of the experiment: NOD1 signaling inhibitors, primary screen, cell-based, luminescence, uHTS (AID 1578).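 Also: HEK-293T reporter cells stimulated with the NOD1 agonist gamma-tri-DAP.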 Particulars: NOD1-driven NF-kB luciferase reporter cells, at 4 µM, hits give high values. A general note: A reporter such as luciferase makes a cellular process visible.
Take `c1ccc2c(CCNc3ncnc4nc[nH]c34)c[nH]c2c1`: the inhibition is 20.4%.

For the compound `Cc1cnc(NC(=O)c2c(-c3ccccc3)noc2C)s1`, the inhibition was 2.4%.

Regarding `COc1ccc(C(=O)Oc2cccc(Nc3ncnc4ccccc34)c2)cc1OC`, the inhibition is 29.6%.

On to `Cc1ccccc1C(=O)Nc1ccccn1`, for which the inhibition is -7.2%.

As for `CN(C)S(=O)(=O)N1CCC(Oc2ccc(C(=O)NC3CCCCC3)cc2)CC1`, the inhibition is -24.9%.

In the case of `O=C(N/N=C\c1ccc(Cl)s1)C1COc2ccccc2O1` (configuration not stated), the inhibition is -4.2%.

For `CC(C)CC(COCc1cccc(Cl)c1)N1CCN(C(=O)c2ccc(C(F)(F)F)cc2)CCC1=O` (configuration not stated), the inhibition was -7.1%.

As for `Cn1c(SCC(=O)NCCc2ccccc2)nnc1C1CCCCC1`, the inhibition was -6.8%.

For `CCCn1cccc(C(=O)Nc2ccc(OC)cc2)c1=O`, the inhibition is -3.2%.

Regarding `Cc1ccc(C(=O)NC(=S)/C=C2\N(C)c3ccccc3C2(C)C)cc1`, the inhibition was 15.2%.

Take `CCOC(=O)C1=C(C)NC(=O)NC1c1ccc2c(c1)OCO2` (configuration not stated): the inhibition was 18%.

`Cc1nc(SCn2nnc3ccccc3c2=O)nc(C)c1C`: the inhibition was -13.8%.

As to `Cc1ccc(CNS(=O)(=O)c2ccc3c(c2)NC(=O)C(C)S3)cc1` (configuration not stated), the inhibition was 16.1%.

For `COc1ccc(-c2csc3ncnc(Nc4ccc(O)cc4)c23)cc1`, the inhibition is 15.8%.

With `N#C/C(=C(/O)c1ccc2c(c1)OCO2)c1nc2cc(C(F)(F)F)ccc2s1`, the inhibition was 86.4% (active).

For the compound `CCC1CCCCN1S(=O)(=O)c1ccc(NC(=O)c2cccs2)cc1` (configuration not stated), the inhibition was -29.4%.

`Cc1c(Cc2ccccc2)c(=O)n2c([nH]c3ccccc32)c1C#N`: the inhibition was 90.3% (active).

Take `COc1ccc(C2C(C(=O)N3CCC(C)CC3)c3ccccc3C(=O)N2C)cc1` (configuration not stated): the inhibition was -14.1%.

For `Cc1ccc(C(=O)C(C)N2C(=O)NC(C)(c3ccccc3)C2=O)cc1` (configuration not stated), the inhibition was -36.5%.

`O=C(NCc1ccccc1)C1=C[C@@H](c2csc3ccccc23)C[C@@H](OCc2ccc(CO)cc2)O1`: the inhibition is 43.8% (active).

For `OCc1nnn(-c2ccccc2)c1CO`, the inhibition was -4.1%.

As for `COCCn1c(C)cc(C(=O)COC(=O)c2ccccc2Br)c1C`, the inhibition is 67.9% (active).

On to `Cc1ccccc1OCC(=O)Nc1ccc2[nH]ncc2c1`, for which the inhibition was -17.7%.

As to `O=C(COC(=O)COc1ccccc1Cl)Nc1ccccc1OC(F)F`, the inhibition was -10.4%.

On to `CCOC(=O)c1c(/N=C/c2cc([N+](=O)[O-])ccc2O)sc(C)c1C`, for which the inhibition was -20.3%.

As for `CN1C/C(=C/c2cccnc2)C(=O)/C(=C/c2cccnc2)C1`, the inhibition was 37%.

`COc1ccc(NCCC(O)c2ccc(Cl)cc2)cc1` (configuration not stated): the inhibition is -11.5%.

Consider `CN(C)c1ccc(/C=C/c2cc[n+](C)cc2)cc1`, for which the inhibition is 25%.

`CC(C)[C@H](NC(=O)[C@@H]1Cc2ccccc2CN1)C(=O)NC1CCCCC1`: the inhibition is -12.1%.

As for `COc1ccc(CCNC(=O)c2ccc3ccccc3n2)cc1OC`, the inhibition was -14.9%.

With `COc1ccc(Cl)cc1NC(=O)CCc1nnc2ccc(N3CCC4(CC3)OCCO4)nn12`, the inhibition was 10.7%.

Take `COc1ccccc1NS(=O)(=O)c1ccc2c(c1)NC(=O)C(C)S2` (configuration not stated): the inhibition is 49.3%.

Consider `CCOc1c(Cl)cc(CNc2nnnn2C)cc1OC`, for which the inhibition was -41.1%.

`CCN(CCn1cccn1)Cc1cn[nH]c1-c1cccc2ccccc12`: the inhibition was -11.1%.

Turning to `Cc1nc(-c2ccccc2)sc1C1(C)CC(c2c(Cl)cccc2Cl)=NO1` (configuration not stated), the inhibition is 10.1%.

`Cc1csc2c(N3CCN(C(=O)Nc4ccccc4)CC3)ncnc12`: the inhibition was 7.4%.

As for `O=C(O)c1ccc(N/N=C/c2ccc(-c3ccccc3)cc2)cc1`, the inhibition was -27%.

`CC(C)NC(=O)c1ccc2c(c1)N(CC(=O)N1CCCCC1)C(=O)C(C)(C)O2`: the inhibition was 1.4%.

For the compound `CC(Sc1nnc(CC(=O)Nc2ccccc2F)n1C)C(=O)Nc1nccs1` (configuration not stated), the inhibition is -32.4%.

For `CCN1CCc2c(OCc3ccc(C)cc3)cccc2C1=O`, the inhibition is 2.6%.

Consider `CNCc1cc(Cl)cc(OC)c1OC(C)C`, for which the inhibition is 44.6% (active).

As to `COc1ccc(/C=C/c2ccc3c(Br)ccc(O)c3n2)cc1`, the inhibition is 0.6%.

For the compound `CCn1c(SCC(=O)Nc2nc(C)c(C)s2)nnc1-c1ccco1`, the inhibition was 4.8%.

In the case of `NS(=O)(=O)c1ccc(NC(=S)NCc2ccc(Cl)cc2)cc1`, the inhibition is 4.1%.

For `CCN(Cc1cc2ccccc2[nH]c1=O)S(=O)(=O)c1ccc(OC)cc1`, the inhibition is -5.3%.

As for `O=C(O)CSc1cc(NS(=O)(=O)c2ccc(Br)cc2)c2ccccc2c1O`, the inhibition is 5.8%.

As for `OC(COC(c1ccc(F)cc1)c1ccc(F)cc1)CN1CCCC1` (configuration not stated), the inhibition is 40.5% (active).

Take `CC(=O)c1cccc(NC(=O)Nc2ccc3c(c2)OCO3)c1`: the inhibition is -20.8%.

`CC1(C)CN(c2cccc(Br)c2)C1=O`: the inhibition was -15.6%.

Turning to `COc1ccc(/C=C/c2n[nH]c(=O)c(C#N)c2C)cc1`, the inhibition is 84.3% (active).

Turning to `COC(=O)CSc1ncnc2c1cnn2Cc1ccccc1`, the inhibition is 13.7%.

Turning to `Cc1ccc(S(=O)(=O)N(CC(=O)N/N=C/c2cccc(C)c2)c2cccc3cccnc23)cc1`, the inhibition was -9%.

In the case of `CC1=CC(C)(C)N2C(=O)C3(C(C#N)=C(N)OC4=C3C(=O)CC(C)(C)C4)c3cc(C)cc1c32` (configuration not stated), the inhibition was 13.2%.

Take `COC(=O)c1ccc(-n2cncn2)c([N+](=O)[O-])c1`: the inhibition was -23.5%.

Turning to `COC(=O)c1ccc(CSc2cc(C)c3cc(C)cc(C)c3n2)o1`, the inhibition is 48.3% (active).

Take `CS(=O)(=O)c1nc2ccccc2n1Cc1ccccc1`: the inhibition was 13.9%.

As to `O=C(Nc1ccccn1)c1ccc(Br)c(S(=O)(=O)N2CCCCC2)c1`, the inhibition was -25.4%.

On to `N=C1C(c2nc3ccccc3s2)=C(O)CN1NC(=O)c1ccccc1[N+](=O)[O-]`, for which the inhibition is -23%.

In the case of `CCOC(=O)c1nn(-c2ccc3c(c2)CCN3C(C)=O)cc1O`, the inhibition is -27.8%.

As for `C=CCNC(=S)Nc1ccc(OC(F)F)c(Cl)c1`, the inhibition was -16.4%.

Turning to `O=C(C1=C[C@@H](c2csc3ccccc23)C[C@@H](OCCCCO)O1)N1CCN(Cc2ccc3c(c2)OCO3)CC1`, the inhibition is -7.2%.

`COC(=O)C1(c2ccccc2)NC(c2cccs2)C2C(=O)N(C)C(=O)C21` (configuration not stated): the inhibition was -15.5%.

`COC(=O)Nc1ccc(S(=O)(=O)NC2CCS(=O)(=O)C2)cc1` (configuration not stated): the inhibition was -9.9%.

Turning to `Cc1ccc2c(=O)cc(C(=O)NC3CCS(=O)(=O)C3)oc2c1` (configuration not stated), the inhibition was -12%.

As to `CCCCN1C=CC(=C2C(=O)c3ccccc3C2=O)C=C1`, the inhibition was 95.3% (active).

Turning to `COc1cc(/C=C/C(=O)O)ccc1OCc1ccc([N+](=O)[O-])cc1`, the inhibition is -13.3%.

Take `CC(C)(C)OC(=O)N/N=C/c1cccn1-c1ccc([N+](=O)[O-])cc1`: the inhibition is -6.6%.

Take `Cc1ccc(SCC(=O)Nc2cc([N+](=O)[O-])ccc2O)cc1`: the inhibition was 77.2% (active).

On to `CC(=O)N1c2ccc(S(=O)(=O)N3CCC(C(=O)Nc4ccccn4)CC3)cc2CC1C` (configuration not stated), for which the inhibition is -41.4%.

In the case of `CC(C)CCNC(=O)c1ccc2c(SCC(=O)O)c3c(nc2c1)CCC3`, the inhibition is 0.8%.

Turning to `CCC(=O)N1CCc2cc(S(=O)(=O)NCCC(=O)N3CCN(c4ccccc4)CC3)ccc21`, the inhibition is -26.5%.

With `COC(=O)c1ccc(CSc2cc(C)c3ccccc3n2)o1`, the inhibition was -55.1%.

Consider `COc1ccc(OC)c(N/C=C/C(=O)c2ccc(OC)c(OC)c2)c1`, for which the inhibition is -24.7%.

As for `O=C(O)CNC(=O)CCN1C(=O)c2ccccc2C1=O`, the inhibition was -13.4%.

`O=C(CCC(=O)NC1CCCCCCC1)Nc1nnc(C(F)(F)F)s1`: the inhibition was 4.2%.

For `COc1ccc(C(=O)Nn2c(SCC(=O)c3ccccc3)nc3ccccc3c2=O)cc1`, the inhibition is 43.6%.

Regarding `CC(Oc1ccccc1)C(=O)N=Nc1c(O)[nH]c2ccc(Br)cc12` (configuration not stated), the inhibition is -9.4%.

Regarding `CCN(CC)c1ncnnc1-c1ccccc1`, the inhibition was -22.1%.

Take `COc1ccc(-n2ncc3c(N4CCC(C(N)=O)CC4)ncnc32)cc1`: the inhibition was -30%.

With `CCOC(=O)/C(=N/Nc1ccccc1)N1CCCc2ccccc21`, the inhibition was 90.5% (active).

For the compound `CCOC(=O)C1(CCCc2ccccc2)CCN(C(=O)c2cnc(C)cn2)CC1`, the inhibition was 2.2%.

Turning to `COc1ccc(OC/C(O)=C(\C#N)c2nc3ccccc3[nH]2)cc1`, the inhibition is -23.4%.

Take `CN1/C(=C/C(=O)CSc2ccccc2C(=O)O)C(C)(C)c2ccccc21`: the inhibition was 10.5%.

With `O=S(=O)(c1ccccc1)N1CCC2(CC1)CO2`, the inhibition is 75.5% (active).

For the compound `COCCNC(=O)C(c1ccc(C)o1)N(C(=O)C(=O)NC1CCCCC1)c1ccc(F)cc1` (configuration not stated), the inhibition is -37.3%.

Take `CCOC(=O)N1CCC(NC(=S)Nc2ccc3nc(N4CCN(CC)CC4)cc(C)c3c2)CC1`: the inhibition is 48.8% (active).

Regarding `Clc1ccc(-c2nn3c(-c4ccncc4)nnc3s2)c(Cl)c1`, the inhibition was 59% (active).

`Cc1ccc(S(=O)(=O)CCSc2n[nH]c(=O)n2-c2ccccc2)cc1`: the inhibition was -6.8%.

Regarding `C[n+]1c2n(c3ccccc31)N=C(c1ccc(-c3ccccc3)cc1)CS2`, the inhibition was 43.5%.

As for `COc1ccc(/C=N/NC(=O)c2cc(C(C)(C)C)[nH]n2)cc1COc1ccc(F)cc1F`, the inhibition was 44.1% (active).

As for `Clc1ccc(CSc2nnc(-c3ccc4c(c3)OCO4)o2)cc1`, the inhibition was -7.9%.

As for `COCC1CCN(C(=O)c2cc(COc3ccc(OC)c4ccccc34)on2)C1` (configuration not stated), the inhibition was -73.2%.

Turning to `CCOC(=O)c1c(C)[nH]c(C(=O)CSc2nc(C)cc(C)n2)c1C`, the inhibition is -15.5%.

For `COc1ccc(C(=O)N/C(=C\c2cccc([N+](=O)[O-])c2)C(=O)Nc2cccc(C(=O)O)c2)cc1`, the inhibition was -30.8%.

Take `Cc1ccc2[nH]c3c(c2c1)CCCC3C(N)=O` (configuration not stated): the inhibition was -44.3%.

`CCN1CCN(CC(=O)N/N=C/c2cc(Br)cs2)CC1`: the inhibition is 104% (active).

On to `CC1Sc2ccc(S(=O)(=O)N3CCN(c4ccccc4)CC3)cc2NC1=O` (configuration not stated), for which the inhibition is 30.2%.

Turning to `COc1cc(-c2c(-c3cc(OC)c(OC)c(OC)c3)noc2C)ccc1F`, the inhibition was -21.2%.

For `NNC(=O)CSc1cccc2cccnc12`, the inhibition is -24.8%.

On to `Cc1cnc(C(=O)Nc2ccc(C(=O)N(C)C3CCCCC3)cc2)cn1`, for which the inhibition is -6.2%.

On to `O=C(CN1CCc2ccccc2C1)NCC(=O)Nc1ccc(F)cc1`, for which the inhibition is -25.2%.

In the case of `Cc1ccc(-n2c(SCC(=O)Nc3ccc(C(=O)O)cc3)nnc2-c2ccncc2)cc1`, the inhibition was -9.4%.

(Values after PubChem BioAssay AID1578 (Sanford-Burnham Center for Chemical Genomics, 2009).)
